Source: ChEMBL document CHEMBL3988442, “University of Dundee, Small-Polar-MMV Screening Library” (2021)
The whole screen tested about 69,000 compounds, of which about 1,000 (1.4%) showed an effect of 50% or more. This excerpt belongs to a sample that is enriched for strong results.

Test system: Leishmania donovani
Assay: Leishmania intramacrophage assay
Assay type: functional, organism-based
Parameters: scale not given: in the data most compounds retested in dose-response had high values

NC(=O)C1CCCN(S(=O)(=O)c2cnn(-c3ccccc3)c2)C1 (stereo unspecified)
Percent Effect (30.3 µM, […]): 13.13%

COc1c(C2CCCN2C(=O)c2c[nH]c3ncccc23)c(C)nn1C (stereo unspecified)
Percent Effect (30 µM, 30.03 µM): -19.02%

COc1ncc(-c2cc(-c3ccn(C)c3)nc(N)c2C#N)cn1
Percent Effect (30.3 µM, […]): 4.864%

COC(=O)NCC(=O)N(C)CC1Cc2ccccc2CN1C (stereo unspecified)
Percent Effect (30.3 µM, […]): 52.66%

c1cncc(-c2noc(CCNc3ncnc4c3CCNCC4)n2)c1
Percent Effect (30.3 µM, […]): 24.85%

CCN1CCN(S(=O)(=O)c2cc(Cl)c(Cl)cc2C)CC1
Percent Effect (30 µM, 30.03 µM): 23.98%

COc1cc(C#N)ccc1OC12CCCN(CC1)C2 (stereo unspecified)
Percent Effect (30.3 µM, […]): 20.92%

Cc1nccn1Cc1nnc(C2CCN(c3ccncc3F)CC2)n1C
Percent Effect (30.3 µM, […]): 4.988%

Cc1ccc(S(=O)(=O)N2CCN(CCC#N)CC2)s1
Percent Effect (30.3 µM, […]): 34.19%

Cc1nc(C2CCCNC2)cc(N(C)CCc2ccccc2)n1 (stereo unspecified)
Percent Effect (30.3 µM, […]): 66.58%

Cc1ccccc1C(=O)N1CC[C@H](O)[C@@H](N2CCOCC2)CC1
Percent Effect (30.3 µM, […]): 5.268%

NCC(CO)Cc1ccc(C(F)(F)F)cc1 (stereo unspecified)
Percent Effect (30.3 µM, […]): 17.17%

CN1C[C@@H](C(=O)N2CCOCC2)[C@@]2(CCc3ccccc3C(=O)N2)C1
Percent Effect (30.3 µM, […]): 0.0295%

CC(=O)N1CCCN(C2CCCCc3ccccc32)CC1 (stereo unspecified)
Percent Effect (30.3 µM, […]): 18.35%

Fc1cccc(Nc2nc(N3CCCC3)nc3c2CNCC3)c1
Percent Effect (30.3 µM, […]): 99.78%

O=C(Nc1cccc(N2CCN(CC3CC3)CC2)c1)C1CCCO1 (stereo unspecified)
Percent Effect (30.3 µM, […]): 25.21%

COc1ccc(C[C@H]2CN(C(=O)c3cc(C)no3)CC[C@H]2OC)cc1
Percent Effect (30.3 µM, […]): 7.467%

Cc1ccc(C)c(CSc2nnc([C@@H](N)C(C)C)o2)c1.Cl
Percent Effect (30.3 µM, […]): -10.46%

COc1cccc(CN2CCCC3(CCN(C(=O)c4ccco4)C3)C2)c1 (stereo unspecified)
Percent Effect (30 µM, 30.03 µM): 53.43%

Cc1cc2nc(C(C)C)cc(N3CCC(O)CC3)n2n1
Percent Effect (30.3 µM, […]): 27.64%

Cc1noc(C)c1CN(C)Cn1c(=O)n(C)c2ccccc21
Percent Effect (30.3 µM, […]): 5.674%

CC(Cc1cccnc1)Nc1ncnc2cccc(F)c12 (stereo unspecified)
Percent Effect (30.3 µM, […]): 5.204%

CN1CCN(c2nsc(-c3cccnc3)c2C#N)CC1
Percent Effect (30.3 µM, […]): 11.24%

CC(C)Cc1cc(CC2(NCc3ccco3)COC2)no1
Percent Effect (30.3 µM, […]): 63.35%

Cc1ccc(C)c(CSc2nnc(C(N)C(C)C)o2)c1.Cl (stereo unspecified)
Percent Effect (30.3 µM, […]): -13.85%

NC(=O)C1CCN(S(=O)(=O)c2cnn(-c3ccccc3)c2)CC1
Percent Effect (30.3 µM, […]): 68.11%

CCCN1CC[C@@H]2[C@@H](CO[C@H]2CNC(=O)c2nccn2C)C1.O=C(O)C(F)(F)F
Percent Effect (30.3 µM, […]): 42.84%

O=C1CCN(C(=O)c2csc(-c3ccc(C(F)(F)F)cc3)n2)CCN1
Percent Effect (30.3 µM, […]): -4.65%

CCCc1noc(C2CC(=O)N(CCN(C)C)C2)n1 (stereo unspecified)
Percent Effect (30.3 µM, […]): 24.39%

CCC(C)NC(=O)Cc1c(C)nc2c(c1C)c(=O)[nH]n2C (stereo unspecified)
Percent Effect (30 µM, 30.03 µM): -5.579%

COc1cc(C(=O)N2CCCC(CNS(C)(=O)=O)C2)cc(OC)c1C (stereo unspecified)
Percent Effect (30 µM, 30.03 µM): 16.86%

CN(C)CC1CN(Cc2ccc(F)cc2)Cc2nccn2C1.O=C(O)C(F)(F)F.O=C(O)C(F)(F)F (stereo unspecified)
Percent Effect (30.3 µM, […]): 6.472%

N#Cc1ccc(CNC2CCN(CCc3ccncc3)CC2)cc1
Percent Effect (30.3 µM, […]): 19.38%

COc1ccc(CNC2CCN(CCc3ccncc3)CC2)cc1O
Percent Effect (30 µM, 30.03 µM): 9.899%

Oc1cccc(CNC2CCN(CCc3ccncc3)CC2)c1
Percent Effect (30.3 µM, […]): 7.34%

CSc1ccc(CNC2CCN(CCc3ccncc3)CC2)cc1
Percent Effect (30.3 µM, […]): 85.89%

COC(=O)C(O)C1CCN(CCc2ccncc2)CC1 (stereo unspecified)
Percent Effect (30.3 µM, […]): 9.422%

Clc1cccc(CNC2CCN(CCc3ccncc3)CC2)c1
Percent Effect (30.3 µM, […]): 59.66%

CC(NC1CCN(CCc2ccncc2)CC1)c1cnn(C(C)C)c1 (stereo unspecified)
Percent Effect (30.3 µM, […]): 6.548%

CCCN1CCC(NCc2ccncc2)CC1
Percent Effect (30.3 µM, […]): -7.602%

Cc1cccc(CNC2CCN(CCc3ccncc3)CC2)c1C
Percent Effect (30.3 µM, […]): 74.34%

Cc1ccc(CNC2CCN(CCc3ccncc3)CC2)s1
Percent Effect (30 µM, 30.03 µM): 45.1%

Cc1ccc(CNC2CCN(CCc3ccncc3)CC2)cc1C
Percent Effect (30 µM, 30.03 µM): 92.66%

c1cc(CCN2CCC(NCc3ccsc3)CC2)ccn1
Percent Effect (30.3 µM, […]): 31.06%

CC1(c2ccccc2)CCC(=O)N(CCN2CCCOC2=O)C1 (stereo unspecified)
Percent Effect (30.3 µM, […]): -24.18%

CN(C)C(=O)CN1CCN(C(=O)c2cnn(-c3ccccc3Cl)c2)CC1
Percent Effect (30 µM): 13.32%

CC(C)Cc1ccc(S(=O)(=O)Nc2ccc(=O)n(C)c2)cc1
Percent Effect (30 µM, 30.03 µM): 40.75%

CCOCCN1CCN(c2ccc(C#N)cn2)CC1CC (stereo unspecified)
Percent Effect (30.3 µM, […]): 26.65%

CC(CNC1CCN(Cc2ccncc2)CC1)c1ccc(F)cc1F (stereo unspecified)
Percent Effect (30.3 µM, […]): 10.91%

COCCN1CCC(NCc2ccc(Cl)cc2)C1 (stereo unspecified)
Percent Effect (30 µM): 10.13%

Fc1ccc(CNC2CCN(CCc3ccncc3)CC2)cc1F
Percent Effect (30.3 µM, […]): 73.28%
